Bioassay records as filed in PubChem.
The sample as a whole holds a higher share of hits than the screen did.
NS1 function inh: influenza NS1 inhibition. AID 2326. 270,000 tested, 0.4% active. Potency, µM (top dose mostly 46.1 µM), for the others: at the top dose activity, positive = more growth; calls by dose curve; note: potency is the fitted concentration of half-maximal effect; actives are rising curves; nearly all actives have a fitted effect of over 50% in size
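S. cerevisiae expressing influenza A NS1, grown in glucose, washed, then diluted 1:100 into pH 6.0 -URA galactose medium with 23 nl compound. Growth recovery read as OD600; NS1-free strain serves as control.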
Shiga inhibitor: Shiga toxin inhibition; Vero cells, Shiga toxin protein synthesis inhibition reporter; inhibition, % at 38.7 µM; 290,000 tested, 9.2% active; AID 2315; in the data active = inhibition mostly above about 28%, no sharp cut-off; inactive = mostly below about 43%; note: 0% is about no effect
AmpC no deterg: blocks E. coli AmpC beta-lactamase in detergent-free assay. P00811. AmpC nitrocefin hydrolysis, absorbance 480 nm, 0.0001% Triton. Potency, µM (doses to about 57.1 µM), without a hit: at the top dose activity change, negative = inhibition, usual class: inhibitors. 330,000 tested, 0.52% active. AID 485341;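 note: potency is the fitted concentration of half-maximal effect; plate controls were no compound for no effect and no enzyme for full effect; nearly all actives have a fitted effect of over 20% in size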
Target sequence (P00811 whole entry, looked up): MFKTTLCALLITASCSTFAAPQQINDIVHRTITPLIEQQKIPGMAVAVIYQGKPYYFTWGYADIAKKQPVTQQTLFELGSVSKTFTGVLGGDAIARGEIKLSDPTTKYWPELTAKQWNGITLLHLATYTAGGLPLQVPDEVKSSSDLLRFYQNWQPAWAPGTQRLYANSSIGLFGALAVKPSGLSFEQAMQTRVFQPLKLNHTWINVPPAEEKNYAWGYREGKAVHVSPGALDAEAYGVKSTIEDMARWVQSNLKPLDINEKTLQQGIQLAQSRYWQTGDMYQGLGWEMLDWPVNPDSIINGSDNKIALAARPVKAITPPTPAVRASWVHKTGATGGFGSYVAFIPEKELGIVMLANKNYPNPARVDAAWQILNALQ
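AmpC (5.3 nM in the dispensed reagent) in 20 mM phosphate pH 7.0 with 0.01% (detergent screen) or 0.0001% Triton X-100 was preincubated with compounds for 15 min at room temperature. Nitrocefin was then added from an 800 uM solution, and hydrolysis was followed at 480 nm.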
CHX counter: counter-screen for Shiga toxin inhibitors: cycloheximide protein synthesis inhibition. AID 2314. cell reporter, cycloheximide protein synthesis inhibition counterscreen. max response, %. 300,000 tested, 12% active; in the data active = max response mostly above about 13%, no sharp cut-off; inactive = mostly below about 14%; note: read at 38.3 µM for the half of the compounds with a filed dose; 0% is about no effect
AmpC detergent: inhibitors of E. coli AmpC beta-lactamase with detergent. P00811. AmpC hydrolysis of nitrocefin, absorbance 480 nm, 0.01% Triton. Potency, µM (titrated, usually from 114 µM), for the others: at the highest dose activity change, negative = inhibition, actives largely listed as inhibitors. 370,000 tested, 0.041% active;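 note: potency is the fitted concentration of half-maximal effect; 0% = no-compound wells and -100% = no-enzyme wells; nearly all actives have a fitted effect of over 25% in size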
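AmpC (5.3 nM in the dispensed reagent) in 20 mM phosphate pH 7.0 with 0.01% (detergent screen) or 0.0001% Triton X-100 was preincubated with compounds for 15 min at room temperature. Nitrocefin was then added from an 800 uM solution, and hydrolysis was followed at 480 nm.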
The depositor's hits bear a star; ? = inconclusive; . = not tested or not shown; + = active, no number; [ ] = dose if it differs, or a comment. Unless noted, calls come from the whole dose curve; as a rule, active = well fitted curve in the direction sought with a large enough effect; inconclusive = small, poorly fitted or top-dose-only effect, or another doubt; inactive = no such curve, though single readings can be large; an effect the other way counts as inactive or inconclusive.

SMILES	NS1 function inh	Shiga inhibitor	AmpC no deterg	CHX counter	AmpC detergent
COc1ccc(Nc2ncc(C(=O)Nc3cccc(OC)c3)c3ccccc23)cc1	.	.	.	.	6%
COc1ccc(NC(=O)CCS(=O)(=O)c2ccc3c(c2)CCCN3C(C)=O)cc1	-2%	-1	-11%	-3	4%
CC1CC(C)CN(c2nc(N(C)c3ccccc3)nc(N)c2[N+](=O)[O-])C1 (stereo unspecified)	-19%	23	-16%	-3	6%
O=C(N/N=C\c1cccc(Cl)c1)c1ccc(Cn2cc(Br)c([N+](=O)[O-])n2)o1	?	24*	-30%	8	-1%
COc1ccc(OCCOc2ccc(C)nc2[N+](=O)[O-])cc1	-9%	93*	-1%	49*	0%
Cc1ccc(NCc2ccccc2)cc1	.	94*	-21%	49*	6%
COCCCC1CCN(C(=O)C2CCC(=O)N(Cc3cccc(F)c3)C2)CC1 (stereo unspecified)	2%	-3	52%	10	1%
COc1ccc(C(=O)NCc2nnnn2-c2ccc(C)c(C)c2)cc1	.	.	.	.	-4%
Clc1ccc(-c2cnc(Oc3ccccc3)nc2)cc1	-4%	163*	-15%	74*	-11%
C[C@@]12C[C@H](O)C3[C@H](CCC4=CC(=O)CC[C@]43C)[C@H]1CC[C@@H]2c1csc(N)n1 (stereo partly specified)	-11%	.	.	.	.
O=C(/C=C/c1ccc(Cl)cc1Cl)OCC(=O)N1CCCC1	.	.	57%	.	8%
COc1ccc(CCNC(=O)c2cc3c(=O)n4ccccc4nc3n(Cc3ccco3)c2=N)cc1OC	11%	18	15%	15*	-19%
CCCCON1C(=O)c2cccc3cccc(c23)C1=O	-16%	41*	-10%	15*	1%
COc1ccccc1NC(=O)C(=O)c1cn(CC(=O)N2CCCC2)c2ccccc12	14%	37	141%	22*	-4%
O=C(c1ccco1)N1CCN(C(c2cccs2)c2nnnn2C2CCCC2)CC1 (stereo unspecified)	-16%	-6	19%	0	-4%
COc1cccc(COC(=O)c2ccc3c(=O)n4c(nc3c2)CCC4)c1OC	.	.	96%	.	?
COc1ccc(C(=O)/C=C/Nc2ccc([N+](=O)[O-])cc2C)cc1OC	-3%	14	2µM*	5	4%
CCC(C)c1ccc(N(C(=O)c2ccco2)C(C(=O)NC2CCCC2)c2cccnc2)cc1 (stereo unspecified)	-5%	94*	26%	39*	3%
Cc1c(Cl)cccc1NC(=O)CN1C(=O)CCn2nc(-c3cccn3C)cc21	.	.	.	.	10%
O=C(Nc1ccc2c(c1)OCO2)c1cc(-c2ccccc2Cl)on1	-2%	89*	-49%	24*	-3%
COc1cc(C(=O)NCc2ccc(-c3nc4ccccc4s3)cc2)cc(OC)c1OC	1%	74*	79%	27*	-2%
NNc1nc(Nc2ccccc2)nc(Nc2ccccc2)n1	.	36*	-45%	28	-8%
COc1ccccc1/C=C/C(=O)N1CCCC1	27%	36	-13%	33*	10%
CC(C)N(Cc1nccn1C)C(=O)c1cc(COc2cccc(C(F)(F)F)c2)on1	-2%	-4	137%	-6	?
Cc1cc(NC(=O)c2cnn3cccnc23)no1	13%	141*	-9%	54*	-5%
SMILES	NS1 function inh	Shiga inhibitor	AmpC no deterg	CHX counter	AmpC detergent
CCOc1ccc(NC(=S)NC(=O)c2ccco2)cc1	-64%	85*	-11%	62*	-4%
Cc1cccc(NC(=O)Nc2ccc(C#N)cc2)n1	2%	17	-15%	18*	?
Cc1ccc(-n2nc3cc(C)c(NC(=S)NC(=O)/C=C/c4ccco4)cc3n2)cc1	?	+	-51%	70*	-13%
NC(=Nc1ccc(Br)cc1)c1ccccc1	-5%	76*	-16%	20*	-14%
Cc1ccc(-c2cc(-c3cccs3)[nH]n2)c(O)c1	-119%	72*	-19%	41*	-19%
C[C@@H]1CCCCCCCCC(=O)OCCN1C(=O)OC(C)(C)C	.	.	77%	.	0%
CCNC(=S)N/N=C/c1ccccc1[N+](=O)[O-]	4%	9	-1%	-1	?
O=C(Nc1ccc2nsnc2c1)C1CC1	-4%	15	-9%	12	14%
Cc1cc(C)n(-c2nc(NCc3cccnc3)c3c4c(sc3n2)COC(C)(C)C4)n1	-55%	40	165%	22*	1%
CCCCNc1nc(N)nc(-c2cc(Cl)ccc2O)n1	9%	79*	-21%	74*	-9%
CC(=O)c1ccc(NC(=O)CN2CCN(c3ncccn3)CC2)cc1	2%	-13	-6%	3	1%
CC(=O)c1c(C)[nH]c(C(=O)NCC2CCCCC2)c1C	-15%	63*	-36%	11	-10%
COC(=O)c1sc(N/N=C/c2ccc(C(C)C)cc2)nc1C	22%	53*	-12%	12	-8%
O=C(NCCSCc1c(F)cccc1Cl)Nc1ccccc1	-36%	75*	-18%	32*	4%
Cc1ccnc(NC(=O)c2c(-c3ccccc3Cl)noc2C)c1	1%	64*	-17%	21*	?
CCOc1ccc2c(c1)ncn2Cc1ccccc1	.	108*	-7%	24*	1%
CCOc1ccc(C(=O)/C=C/c2ccc(OC)c(OC)c2)cc1	-6%	26	66%	1	-4%
Nc1cccc(C(=O)N/N=C/c2ccsc2)c1	.	54*	-29%	33*	-7%
COc1ccc2c(c1)c(C(=O)N/N=C/c1ccc(Br)cc1)c(C)n2C	-14%	1	-20%	0	7%
COc1cccc(C(=O)NCC(=O)N/N=C/c2ccc3c(c2)OCO3)c1	2%	83*	-15%	44*	-8%
O=C(NCc1ccco1)c1cc(-c2ccccc2)on1	-2%	104*	-20%	48*	-12%
CC(C)(C)c1ccc(/C=N/NC(=S)NCc2ccccc2)cc1	8%	7	-46%	-2	-5%
CNc1ccccc(C(=O)/C=C/c2ccccc2OC)c1=O	6%	55*	-44%	31*	-12%
Cc1ccccc1-n1c(SCC(N)=O)nc2sc(-c3ccccc3)cc2c1=O	8%	-9	-19%	-1	1%
Cc1ccc(NC(=O)C(Cc2ccccc2)N2Cc3ccccc3C2=O)cc1Cl (stereo unspecified)	.	.	.	.	19%
CC(C)(C)C(=O)Nc1ccc(C(=O)Nc2cc(NC(=O)c3ccc(NC(=O)C(C)(C)C)cc3)cc(C(=O)O)c2)cc1	?	10	-29%	19*	-16%
CCOc1ccc(C(=O)Nc2ccccc2C(=O)O)cc1	1%	28	-15%	13	4%
Clc1ccc(-c2cc(-c3ccccc3)on2)cc1	.	.	-12%	.	0%
O=C(COCc1cc(-c2ccc3c(c2)OCO3)on1)N1CCCCC1	21%	76*	18%	68*	-2%
CN(C(=O)Nc1cnc2ccccc2c1)c1ccccc1	-7%	28*	-18%	34*	0%
